In all, about 3,400 compounds went through this assay and about 840 (25%) were called active. Inconclusive results (about 11%) are left out. Only a sample is shown. Results with a measured potency or affinity are listed apart. Unmarked numbers belong to inactive results.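 Rule for the calls: active = fitted half-maximal concentration of signal decrease at or below twice the sample's top tested concentration; inconclusive = flat curve between -70 and -30 percent, or poor fit; inactive = flat within 30 percent, signal rise, or potency above limit.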

The test can be described thus: T. gondii growth inhibition with IFN-gamma, dose response, cell-based, ME49Luc, HeLa, luciferase, 72 h (AID 1259418). To be noted: T. gondii ME49Luc in IFN-y HeLa, active compounds read low, -100% = high-dose IFN-γ control wells; at 19.5 µM unless noted.
Consider `CC(=O)N1CCC(N(C)Cc2cc(C(C)(C)C)n[nH]2)CC1`, for which the max activity was 35.9%.

Turning to `COc1ccc(-c2noc(-c3nnn(Cc4nc(-c5ccccc5OC)oc4C)c3C)n2)cc1`, the max activity was 15.5% [at 5 µM].

For the compound `COc1cc(OC)cc(C(=O)N2CSC[C@@H]2C(=O)NCCc2csc(-c3ccccc3)n2)c1`, the max activity is 23.7%.

Turning to `COc1cccc(-c2nc3c(s2)CN(S(=O)(=O)c2cccc(C)c2)CC3)c1`, the max activity is -6.22% [at 2.6 µM].

Turning to `CCc1ccccc1S(=O)(=O)N1CCc2nc(-c3ccccc3)sc2C1`, the max activity is 115% [at 10 µM].

Take `CCc1ccccc1S(=O)(=O)N1CCc2nc(-c3cccc(OC)c3)sc2C1`: the max activity was -7.33% [at 0.35 µM].

As to `COc1ccc(-c2nc3c(s2)CN(S(=O)(=O)c2cccc(Cl)c2C)CC3)cc1`, the max activity was 10.3% [at 10 µM].

Consider `COc1ccc(-c2nc3c(s2)CN(S(=O)(=O)c2cc(OC)ccc2OC)CC3)cc1`, for which the max activity was 28%.

For the compound `COc1ccc(S(=O)(=O)N2CCc3nc(-c4cccc(OC)c4)sc3C2)cc1`, the max activity was -10.4% [at 0.16 µM].

`COc1cccc(-c2nc3c(s2)CN(S(=O)(=O)c2cc(C)cc(C)c2)CC3)c1`: the max activity was -33.8% [at 0.16 µM].

For the compound `COc1cccc(-c2nc3c(s2)CN(S(=O)(=O)c2ccccc2Cl)CC3)c1`, the max activity is 5.54% [at 10 µM].

Take `Cc1ccc(-c2nc(CSc3nc4c(c(=O)[nH]3)CN(Cc3ccc(Cl)cc3)CC4)c(C)o2)cc1`: the max activity is 23.9%.

Regarding `O=C(Cn1cccc1-c1nc(-c2ccc(Cl)cc2)cs1)N1CCC2(CC1)OCCO2`, the max activity was -6.36% [at 10 µM].

Regarding `O=C1CCc2cc(S(=O)(=O)N3CCN(c4ccc(F)cc4)CC3)cc3c2N1CCC3`, the max activity was 10.7% [at 2.6 µM].

Take `CCOC(=O)c1cccc(NC(=O)Nc2ccc(-c3nc(-c4ccc(C)cc4)co3)cc2)c1`: the max activity was 67.3%.

On to `COc1ccc(-c2nc3c(s2)CN(C(=O)Nc2ccc(Br)cc2)CC3)cc1`, for which the max activity was 26.4% [at 10 µM].

Consider `Cc1nc(-c2ccccc2)sc1C(=O)Nc1ccc(-n2c(C)nc3ccccc3c2=O)cc1`, for which the max activity was -25.8%.

Turning to `CC1CCN(C(=O)c2ccc(-c3csc(C4CC4)n3)cc2)CC1`, the max activity was 6.7%.

For the compound `CCN1C(=O)CCc2cc(NC(=O)Cc3c(F)cccc3Cl)ccc21`, the max activity was 7.81%.

With `O=C(Nc1ccc(-c2nc(-c3ccccc3)co2)cc1)c1ccc(Br)o1`, the max activity was 25.6%.

As to `Cc1ccc2c(c1C)-n1cccc1C1(CCN(C(=O)c3cccs3)CC1)N2`, the max activity was -15.1% [at 5 µM].

Take `COc1ccc(-c2nc(N3CCC(C)CC3)c3ccccc3n2)cc1`: the max activity was 21.8%.

With `COc1ccc(OCC(=O)N2CCC[C@@H]2C(=O)NCCc2csc(-c3ccccc3)n2)cc1`, the max activity is 10.2% [at 0.16 µM].

In the case of `COc1ccc(-c2nc(NCCCN3CCN(c4ccc(F)cc4)CC3)c3ccccc3n2)cc1`, the max activity was -17.2% [at 0.35 µM].

For the compound `COc1ccc(-c2nc(NCCN3CCN(c4ccc(OC)cc4)CC3)c3ccccc3n2)cc1`, the max activity was 15.4% [at 0.16 µM].

Turning to `COc1ccc(-c2nc(NCCCN3CCN(c4cc(C)ccc4C)CC3)c3ccccc3n2)cc1`, the max activity is 21.7%.

`COc1ccc(N2CCN(CCNc3nc(-c4ccc(Cl)cc4)nc4ccccc34)CC2)cc1`: the max activity is 22% [at 0.68 µM].

In the case of `CCCN1CCN(CCCNc2nc(-c3ccc(Cl)cc3)nc3ccccc23)CC1`, the max activity was -50.1% [at 1.35 µM].

`COc1ccc(-c2nc(NCCCN3CCCC3)c3ccccc3n2)cc1`: the max activity is 15.7%.

For `O=C(NCCc1csc(-c2ccccc2)n1)[C@H]1CCCN1C(=O)c1cccc(Cl)c1`, the max activity was -10.8% [at 0.35 µM].

In the case of `Cc1cccc(-c2nc(Cn3nnc(-c4nc(-c5cccc(F)c5)no4)c3C)c(C)o2)c1`, the max activity was -7.79% [at 1.35 µM].

As for `COc1ccccc1-c1nc(Cn2nnc(-c3nc(-c4ccccc4C)no3)c2C)c(C)o1`, the max activity was 11.1% [at 0.16 µM].

For the compound `COc1ccc(-c2nc(NCc3ccccc3Cl)c3ccccc3n2)cc1`, the max activity is 7.56% [at 0.16 µM].

As for `COc1ccccc1CNC(=O)CC1N=C2c3ccccc3N=C(SCC#N)N2C1=O` (stereo not drawn), the max activity was 42.4% [at 10 µM].

As for `COc1cc(OC)cc(-c2noc(-c3nnn(Cc4nc(-c5ccc(C)cc5)oc4C)c3C)n2)c1`, the max activity was 10.5% [at 0.16 µM].

In the case of `CC1CCCCN1C(=O)c1ccnn1-c1ccc2ccc(-c3ccccc3)cn12` (stereo not drawn), the max activity was 31.6%.

`Cc1ccc(NC(=O)N2CCN(Cc3nc(-c4ccccc4C)oc3C)CC2)cc1C`: the max activity is 8.71% [at 0.68 µM].

As to `COc1ccc(-c2nc(NCCCN3CCC(Cc4ccccc4)CC3)c3ccccc3n2)cc1`, the max activity is -19.1% [at 0.35 µM].

With `CCC(CN1CCOCC1)Nc1nc(-c2ccc(OC)cc2)nc2ccccc12` (stereo not drawn), the max activity was 27.4%.

As for `O=C(NCCc1c[nH]c2ccccc12)c1cc(-c2ccccn2)nc2ccccc12`, the max activity is 15.3% [at 0.68 µM].

`CCCc1ccc(S(=O)(=O)N2CCc3nc(-c4ccc(OCC)cc4)sc3C2)cc1`: the max activity was 88.1%.

`Cc1ccc(CN2CC[C@H]3CO[C@@H](CNC(=O)C4CC4)[C@@H]3C2)cc1`: the max activity is 18.5%.

With `O=C1N(CC2CC2)CCC12CCCN(Cc1cncc(Cl)c1)CC2` (stereo not drawn), the max activity is 33.7%.

For the compound `COc1cccc(N(Cc2nc(-c3ccc(OC(C)C)cc3)oc2C)S(=O)(=O)c2ccccc2)c1`, the max activity was 4.32% [at 10 µM].

Take `COc1cccc(N(Cc2nc(-c3ccc(C)cc3)oc2C)S(=O)(=O)c2ccccc2)c1`: the max activity was -10.4% [at 10 µM].

Turning to `COc1ccc(CNC(=O)CC2N=C3c4ccccc4N=C(SCc4cc(=O)n5ccccc5n4)N3C2=O)cc1` (stereo not drawn), the max activity was 19.7% [at 2.6 µM].

`CCOC(=O)c1c(C)[nH]c(-c2ccccc2)c1-c1ccccc1`: the max activity is 20.8% [at 10 µM].

For the compound `CCc1ccc(NC(=O)Nc2ccc(-c3nc(-c4ccc(C)cc4)co3)cc2)cc1`, the max activity is 11.2% [at 0.16 µM].

Consider `Cc1ccc(S(=O)(=O)N2CCC3(CC2)NCCN=C3NCc2ccc(F)cc2)c(C)c1`, for which the max activity is -23.4%.

With `Cc1ccc(S(=O)(=O)N2CCC3(CC2)NCCN=C3NCc2cccc(F)c2)c(C)c1`, the max activity was -19.4% [at 10 µM].

Take `CCc1ccc(S(=O)(=O)N2CCC3(CC2)NCCN=C3NCc2cccc(OC)c2)cc1`: the max activity is -9.5% [at 0.68 µM].

As for `COc1ccc(CNC2=NCCNC23CCN(S(=O)(=O)c2cccs2)CC3)cc1`, the max activity was -8.27% [at 0.35 µM].

Consider `CN(C)C(=O)c1ccc(-c2ccc([C@H]3[C@@H](CO)N4C(=O)CN(C(=O)CC5CC5)C[C@@H]34)cc2)cc1`, for which the max activity was 20.3%.

For the compound `Cc1cnc(N2C[C@@H](c3ccccc3)[C@@]3(CCNC3=O)C2)nc1`, the max activity was 22.8%.

Take `Cc1ccc(-n2ncc3c(NCC4CCCO4)ncnc32)c(C)c1` (stereo not drawn): the max activity is 9.91% [at 0.16 µM].

With `COc1ccc(CNC(=O)CCC2N=C3c4ccccc4N=C(SCc4cc(=O)n5cc(Cl)ccc5n4)N3C2=O)cc1` (stereo not drawn), the max activity is -8.86% [at 1.35 µM].

As to `CSc1ccc(-c2noc(-c3nnn(Cc4nc(-c5cccc(C)c5)oc4C)c3C)n2)cc1`, the max activity was -16.4% [at 0.16 µM].

With `Cc1ccc(OCC(=O)Nc2cncc(-c3nc4ccccc4o3)c2)cc1`, the max activity is 10.2% [at 1.35 µM].

`Cc1nc(CCNC(=O)[C@H]2CCCN2S(=O)(=O)c2ccc3c(c2)CCCC3)cs1`: the max activity was 26.6% [at 0.35 µM].

For the compound `Cc1ccc2c(c1)cc(S(=O)(=O)c1ccccc1)c(=O)n2CC(=O)NCc1ccc2c(c1)OCO2`, the max activity is -10.2% [at 0.68 µM].

Turning to `Cc1cccc(CNC2=NCCNC23CCN(S(=O)(=O)c2ccc(C)c(C)c2)CC3)c1`, the max activity is -21.5%.

As for `Cc1ccccc1CNC1=NCCNC12CCN(S(=O)(=O)c1cccs1)CC2`, the max activity is 21.2% [at 10 µM].

Regarding `COCCCNC1=NCCNC12CCN(S(=O)(=O)c1ccc(C)cc1C)CC2`, the max activity was 13.7% [at 10 µM].

For the compound `Cc1ccc(S(=O)(=O)N2CCC3(CC2)NCCN=C3NCc2ccccc2C)c(C)c1`, the max activity is -17.1%.

Take `O=C(CC1N=C2c3ccccc3N=C(SCc3cc(=O)n4ccccc4n3)N2C1=O)NCc1ccc2c(c1)OCO2` (stereo not drawn): the max activity was 49.3%.

With `Cc1nc(OCC(=O)Nc2ccc(C)c(C)c2)c2ccccc2n1`, the max activity is 14.4% [at 0.16 µM].

Turning to `O=C(Nc1ccc(Cl)cc1)N1C[C@H]2[C@@H](c3ccccc31)[C@@H](CO)N2CC1CCCCC1`, the max activity is 10.8% [at 10 µM].

Regarding `CSc1cccc(NC(=O)CN2CCC3(CC2)N=C(c2ccc(F)cc2)C(=O)N3)c1`, the max activity is 9.26%.

Take `COc1ccccc1-c1nc(CN2CCc3c(sc4c3CCCC4)C2c2ccccc2)c(C)o1` (stereo not drawn): the max activity is 10.8% [at 0.038 µM].

Take `COc1ccc(CN2CCO[C@H]3[C@H]2CC[C@H]3OCCCn2cccn2)cc1`: the max activity is 14.7% [at 5 µM].

With `COc1ccc(CN2C[C@@H]3CN(Cc4cnn(C)c4)C[C@H]3C2=O)cc1`, the max activity was 20.7%.

Turning to `Cc1nc2c(cnn2-c2ccccc2)c(=O)n1-c1cccc2ccccc12`, the max activity is 22.6% [at 10 µM].

With `COc1ccc2c(c1)NC1(CCN(C(=O)c3ccccc3Cl)CC1)c1cccn1-2`, the max activity was -5.12%.

The values are drawn from PubChem BioAssay AID1259418 (Broad Institute, 2018).
